The text below walks through data of PubChem BioAssay (NCATS).

The nature of the assay: Cell Proliferation Assay against the TMD8 Cell Line (AID 651645).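 Also: cells exposed to compound for 48 h before reading.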 As to conditions: TMD8 DLBCL cell line proliferation/viability; at 46.1 µM (top of the series) unless noted. An excerpt:
One class of targeted therapeutics showing early clinical success in killing of ABC DLBCL lines are small molecule inhibitors of the Bruton tyrosine kinase (BTK) 11.
Prior to any combination assays, using an NCATS developed oncology compound library called the Mechanism of Interrogation Plate (MIPE), two well studied ABC DLBCL lines (TMD8 and HBL1) were screened using a cell viability assay (CellTiterGlo) and a 12-point titration series for each single agent. These initial experiments offered insight into the concentration range that offered the best coverage of activity and non-activity to assure relevant data is generated. In addition to the viability signature associated with this library, we examined the apoptotic response of each agent versus the TMD8 line as judged by caspase 3/7 activation. Activity was assayed at both 8 and 16 hour time-points to gain an appreciation of which agents induced an apoptotic response in a reasonable timeframe from a therapeutic exposure perspective. MIPE was also assayed for single agent viability in a human mesenchymal stem cell (hMSC) line as a surrogate of each library member's potential therapeutic index.
A total of 500 log growing TMD8 cells are seeded per well in 5 uL of a RPMI with glutamine (or Glutamax), without phenol red plus 5% FBS and 1X Pen/Strep into 1536 -solid white high base tissue culture treated Greiner One Bio Plates (789173-F) using a multidrop combi dispenser and a small sterile cassette. Compounds and controls totaling 23nL per well (negative control DMSO and positive control 9.2 uM Bortezomib-final) are immediately added to the plates using a 1536 head pin tool from Kalypsys. The plates are then covered with stainless steel gasket lids from Kalypsys and incubated for 48 hours at 37C under 95% relative humidity with 5% CO2. After 48 hours, the plates are removed and allowed to reach room temperature before 3 uL of Cell Titer Glo reagent (Promega) is added using an Aurora Flying Reagent Dispenser Bioraptor. The plates are then spun at 1000 rpms to remove bubbles and incubated for 15 minutes at room temperature before read on a ViewLux using a luminescent filter with a 10 second exposure. The relative luciferase units are used to calculated percent activity using DMSO as 100% and Bortezomib as 0%.
As for `C[C@H](NC(=O)Cc1cc(F)cc(F)c1)C(=O)N[C@@H]1C(=O)N(C)c2ccccc2-c2ccccc21`, the viability (% of control) turned out to be 86.6%. `CC(c1cc2ccccc2s1)N(O)C(N)=O` (stereo not given): the viability (% of control) came out at 92.3% [at 92.2 µM]. Consider `S=C(NCc1ccc2c(c1)OCO2)N1CCN(c2ncnc3c2oc2ccccc23)CC1`, for which the viability (% of control) stood at 26.5%. In the case of `Cc1cccc(-c2[nH]c(C(C)(C)C)nc2-c2ccc3nccnc3c2)n1`, the viability (% of control) is 34%.

For the molecule `Clc1ccc(Nc2nnc(Cc3ccncc3)c3ccccc23)cc1`, the viability (% of control) amounted to 90.1%. The same measure for `O=C(O)[C@@H](c1ccc(OCc2ccc3ccccc3n2)cc1)C1CCCC1`: 94.6%; for `COc1cc(Nc2ncc3c(n2)-c2ccc(Cl)cc2C(c2c(F)cccc2OC)=NC3)ccc1C(=O)O`: 31.4%; for `Cc1cc2c(F)c(Oc3ncnn4cc(OC[C@@H](C)O)c(C)c34)ccc2[nH]1`: 42.5%. The same measure for `COc1ccc2c3n(c(=NC(=O)c4cccnc4)nc2c1OC)CCN3`: 22.1%. The same measure for `COc1ccc2nc(S(=O)Cc3ncc(C)c(OC)c3C)[nH]c2c1` (stereo not given): 52.2%. With `O=C(O)CCc1ccc(NCc2cccc(Oc3ccccc3)c2)cc1`, the viability (% of control) came out at 107%. The value for `Cc1n[nH]c(C)c1Cc1sc2c(c1C(=O)N1C[C@H](O)CO1)c(=O)n(C)c(=O)n2CC(C)C` was 68.3%. For the molecule `O=C(O)c1ccc(-c2c[nH]c3ccc(-c4ccccc4)cc23)cc1C1CCCC1`, the viability (% of control) is 83.2%.

Turning to `CCOC(=O)N[C@@H]1CC[C@@H]2[C@@H](C1)C[C@H]1C(=O)O[C@H](C)[C@H]1[C@@H]2C=Cc1ccc(-c2cccc(F)c2)cn1`, the viability (% of control) came to 42.8%. The value for `O=c1[nH]c(-c2ccc(C(F)(F)F)cc2)nc2c1CSCC2` was 82.1%; that for `COc1ccc(COc2cc3oc(=O)c4cc(C(C)O)ccc4c3cc2OC)cc1` (stereo not given) was 57.4%; that for `COc1c(Cl)cc2c([nH]c3cnccc32)c1NC(=O)c1cccnc1C` was 68.9%. With `COc1ccc(-c2oc3cc(OC)ccc3c2C(=O)c2ccc(C#N)cc2)cc1`, the viability (% of control) was 52.2%. The same measure for `CCN(CCCO)CCCOc1ccc2c(Nc3cc(CC(=O)Nc4cccc(F)c4)[nH]n3)ncnc2c1`: 42.6%.

As to `O=C(Nc1cccnc1)N1CCC(Cc2cccc(Oc3ccc(C(F)(F)F)cn3)c2)CC1`, the viability (% of control) worked out at 36.7%. The value for `CCC(C)N(C)C(=O)c1cc2ccccc2c(-c2ccccc2Cl)n1` (stereo not given) was 65.6%; that for `CCOc1cc(C=C2C(=O)N(c3ccccc3)N=C2C)cc(Cl)c1OCC(=O)OC` was 81.8%. The value for `Nc1nccc(-c2ccc3noc(-c4ccc(Cl)cc4)c3c2)n1` was 81.3%. The same measure for `CC1(C)CNc2cc(NC(=O)c3cccnc3NCc3ccncc3)ccc21`: 49.2%.

Consider `O=S(=O)(N=Cc1c(O)ccc2ccccc12)c1cccs1`, for which the viability (% of control) was determined as 49.7%.

For `O=C(OCC#CCSc1nnc(-c2ccc3ccccc3c2)o1)c1cc2ccccc2s1`, the viability (% of control) worked out at 90%.

Regarding `CNC(=O)c1ccc(N2C(=S)N(c3ccc(C#N)c(C(F)(F)F)c3)C(=O)C2(C)C)cc1F`, the viability (% of control) was found to be 78.7%.

For the molecule `Nc1nc2[nH]cc(CCc3ccc(C(=O)N[C@@H](CCC(=O)O)C(=O)O)cc3)c2c(=O)[nH]1`, the viability (% of control) came to 40%. The value for `Cc1cnc(Nc2ccc(OCCN3CCCC3)cc2)nc1Nc1cccc(S(=O)(=O)NC(C)(C)C)c1` was 90.7%; that for `CCCS(=O)(=O)Nc1ccc(F)c(C(=O)c2c[nH]c3ncc(Cl)cc23)c1F` was 68.5%. In the case of `C[C@@H]1C[C@H]2[C@@H]3CCC4=CC(=O)C=C[C@]4(C)C3(F)[C@@H](O)C[C@]2(C)[C@@]1(O)C(=O)CO` (stereo not given in full), the viability (% of control) worked out at 40.7%.

On to `CCCCCCCc1ccc(CCc2cccc(O)c2C(=O)O)cc1`, for which the viability (% of control) came to 64.1%. On to `CCn1c(-c2nonc2N)nc2cnc(Oc3cccc(NC(=O)c4ccc(OCCN5CCOCC5)cc4)c3)cc21`, for which the viability (% of control) was 19.6%. On to `Cn1cnc2c(F)c(Nc3ccc(Br)cc3Cl)c(C(=O)NOCCO)cc21`, for which the viability (% of control) worked out at 79.9%. The value for `CCc1ccc(CCOc2ccc(CC3SC(=O)NC3=O)cc2)nc1` (stereo not given) was 79.6%.

On to `CN([C@@H](Cc1ccc(OS(=O)(=O)c2cccc3cnccc23)cc1)C(=O)N1CCN(c2ccccc2)CC1)S(=O)(=O)c1cccc2cnccc12`, for which the viability (% of control) worked out at 72.1%. The value for `CC(C)OC(=O)C1=CN(C(=O)c2ccc(F)c(F)c2)CC(C)(C)c2c1[nH]c1ccccc21` was 9.41%; that for `Cn1c(=O)c(F)c(Nc2ccc(I)cc2F)c2c(=O)n(C[C@@H](O)CO)cnc21` was 63.3%; that for `Cc1cc(C=c2sc3nc4ccccc4n3c2=O)c(C)n1-c1ccccc1` was 43.9%. The value for `Cc1csc(NC(=O)c2sc3nc4c(c(C(F)(F)F)c3c2N)CCC4)n1` was 64.8%.
